Laboratory results from PubChem BioAssay (EPA / NIEHS).
Several values for one entry are separate records, joined by “and”; a condition that tells them apart may be missing. Equal values may be shown once. Activity calls are given as the source filed them. How the source made its calls: active means hit-call score of the fitted dose curve at least 0.9, where 1 is the maximum; inactive means score below 0.9.

Each compound was assayed on Interleukin 17F (IL17F), IL17F (gene 112744) (assay: BSK_BT_xIL17F: BioMAP Diversity Plus: BT Assay for Interleukin 17F (IL17F) Biomarker Activity (AID 2284243)). Details: primary human B cells with PBMC.
Protocol: BSK_BT is a cell-based, multiplexed-readout assay that uses B cell and peripheral blood mononuclear cells, a human vascular primary cell co-culture, with measurements taken at 24 hours after chemical dosing in a microplate: 96-well plate.BSK_BT_xIL17F is an assay component measured in the BSK_BT assay. It measures secreted IL-17F related to regulation of gene expression using LumineX xMAP technology.Data from the assay component BSK_BT_xIL17F was analyzed at the endpoint, BSK_BT_xIL17F, in the positive analysis fitting direction relative to DMSO as the negative control and baseline of activity. Using a type of cytokine quantitation reporter, gain or loss-of-signal activity can be used to understand protein changes. To generalize the intended target to other relatable targets, this assay endpoint is annotated to the 'cytokine' intended target family, where the subfamily is 'interleukins'.
The levels of cell surface (or secreted, indicated by the prefix "s") biomarker endpoints were measured by ELISA. Overt cytotoxicity to cells in confluent adherent cultures (all systems other than the BT system) was assessed by measuring total protein levels using sulforhodamine B (SRB) staining in parallel cultures at the time of biomarker measurements, indicated as SRB endpoints. For proliferation assays for adherent cell types, individual cell types are cultured at sub-confluence and relative cell numbers quantified by SRB staining at time points optimized for each system (48 h: 3C and CASM3C systems; 72 h: BT and HDF3CGF systems; 96 h: SAg system). SRB was performed by staining cells with 0.1% SRB after fixation with 10% TCA and reading wells at 560 nm.Viability and proliferation of PBMC (T cells) was quantified by Alamar Blue reduction for the SAg and BT systems. For PBMC viability (referred to as PBMC Cytotoxicity within the assay endpoint names), cells were plated (75,000/well in a 96-well plate) and then chemical samples added for 1 h before addition of activators, SEB and TSST-1 (20 ng/mL final concentration each). Cells were incubated for 90 h. Then, Alamar Blue (20 uL/well) (Invitrogen, Cat DAL1100) was added for 6 h, and the plates were read with a fluorescence microplate reader at 546/580 nm (excitation/emission). For PBMC proliferation, cells were plated and activated as above but incubated for only 16 h prior to addition of Alamar Blue. Plates were read after 6 h.

Row | SMILES | outcome | AC50
1 | C=CCCCCCCCCC=O | inactive | –
2 | CCOC(=O)/C=C\C(=O)OCC | inactive | –
3 | Clc1cc(Cl)c(Cl)c(Cl)c1Cl | inactive | –
4 | Oc1ccc(/C=C/c2cc(O)cc(O)c2)cc1 | – | 23.9 µM (active)
5 | CCOC(=O)C1=NOC(c2ccccc2)(c2ccccc2)C1 | inactive | –
6 | CC=C(C)C(C)=O | inactive | –
7 | CCCCCCCCC(CO)CCCCCC (stereo not given) | inactive | –
8 | COc1ccc(C(=O)c2ccccc2)c(O)c1 | inactive | –
9 | C=CC(=O)OCCCCCCCC(C)C | inactive | –
10 | CCOC(=O)C1=NN(c2ccc(Cl)cc2Cl)C(C)(C(=O)OCC)C1 (stereo not given) | inactive | –
11 | Oc1c(Cl)cc(Cl)c(Cl)c1Cl | inactive | –
12 | CCCCCCC=O | inactive | –
13 | CCc1cccc(C)c1N(C(=O)CS(=O)(=O)O)C(C)COC (stereo not given) | inactive | –
14 | CCN1CN(CC)CN(CC)C1 | inactive | –
15 | CC(C)c1cccc(C(C)C)c1N | inactive | –
16 | CC/C=C\CCOC(=O)c1ccccc1O | – | 20 µM (active)
17 | C=CC(=O)OCC(C)OCC(C)OCC(C)OC(=O)C=C (stereo not given) | – | 7.15 µM (active)
18 | Cc1c(O)cccc1O | inactive | –
19 | O=C1CCCCCCCCCCCN1 | inactive | –
20 | CC(C)CCCCCOC(=O)CS | inactive | –

Row | SMILES | outcome | AC50
21 | COC(OC)(C(=O)c1ccccc1)c1ccccc1 | inactive | –
22 | C=CC(=O)NC(C)(C)C | inactive | –
23 | C=C(C)C(=O)OCCCCCCCCCCCC | inactive | –
24 | Fc1ccc(Br)cc1 | inactive | –
25 | O=C1CCCCCCCCCCC1 | inactive | –
26 | CCCCCCOC(=O)CCCCC(=O)OCCCCCC | inactive | –
27 | CC1(C)CC(O)CC(C)(C)N1[O] | inactive | –
28 | CC(C)[N+](C)(CCOC(=O)C1c2ccccc2Oc2ccccc21)C(C)C | inactive | –
29 | O=C(Oc1ccccc1)c1ccccc1C(=O)Oc1ccccc1 | inactive | –
30 | COc1ccc(C(=O)/C(Br)=C\C(=O)O)cc1 | – | 26.5 µM (active) and 30.2 µM (active)
31 | CC/C=C\C/C=C\C/C=C\CCCCCCCC(=O)OC | – | 15.2 µM (active)
32 | O=C(O)C(F)(F)C(F)(F)C(F)(F)C(F)(F)C(=O)O | inactive | –
33 | CC(Cl)COP(=O)(OCC(C)Cl)OCC(C)Cl (stereo not given) | inactive | –
34 | CC(c1cc(C(C)(C)C)cc(C(C)(C)C)c1O)c1cc(C(C)(C)C)cc(C(C)(C)C)c1O | – | 18.1 µM (active)
35 | C[N+](C)(C)CCCNS(=O)(=O)C(F)(F)C(F)(F)C(F)(F)C(F)(F)C(F)(F)C(F)(F)C(F)(F)C(F)(F)F | – | 22.5 µM (active) and 21.6 µM (active)
36 | c1ccc2sc(SSN3CCOCC3)nc2c1 | – | 19.9 µM (active)
37 | CCCCC1C(=O)N(c2ccccc2)N(c2ccccc2)C1=O | inactive | –
38 | c1ccc2c(c1)[nH]c1ccccc12 | inactive | –
39 | CCC1(C)C(=O)N(Cl)C(=O)N1Cl (stereo not given) | inactive | –
40 | CCNc1nc(NC(C)(C)C)nc(OC)n1 | inactive | –
